What follows are sequences tested on VDR:RXRa (NR concentration 270 nM, RXRa partner concentration 90 nM) (assay: PBM binding z-score (relative to random genomic background probes); higher = stronger binding; sequences stand for … in GC…GCGATTGACAGCGTAGAATGAAGG).
Procedure: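 Protein-binding microarray (Agilent 4x180K custom design, double-stranded 60-nt probes: 5' GC cap, 34-nt variable region, 24-nt constant primer region; full probe sequence given). Purified or IVT nuclear receptor:RXRα heterodimers (3:1 NR:RXRα, mostly 270:90 nM) or homodimers were incubated for 1 h in PBS with 2% milk and no ligand, then detected with Alexa488 antibodies. Fluorescence from o1-orientation probes (~5 replicates averaged) was converted to z-scores against 500 random hg19 background probes. Variable regions are seed direct-repeat (DR0–DR5) sites, all their single-nucleotide variants and half-site ablations.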
TCCATTAGTTGATTAGGGCAACCGAAACAGCGGA was tested, and the PBM binding z-score was 0.545.
Sequence ATATGTAGGTTAAGGGGCATTCAGGTTGGTTCGC has a PBM binding z-score of 2.2.
With CCTACTGGGCCACGAAAGGTCATTGGTTCAGTGA the PBM binding z-score was 4.55.
Sequence CAAACTAGGCCAAAGGTCAAAGTCGAGCCAACCA has a PBM binding z-score of 4.89.
TCGAGTAGCTTAGTCGGGGCATTCAGCCAACATA showed a PBM binding z-score of -0.32.
For AGAACGAGGGCACGCTGAGTTGATAGAAGAGTAG, the PBM binding z-score was 2.26.
Sequence AGAATGAGGTTAAGACCAGGGAAACAGAATACAT has a PBM binding z-score of 1.03.
With TAGCCTAGGTCATTCAGGTGCCAGTATAGAAAGC the PBM binding z-score was 3.1.
Sequence ATCGAAAGGTCGACGAGGTGAGTATTCACCGTTT has a PBM binding z-score of 5.38.
Work on CAAACTAGGTCAAGAGGGCAAAGTCCGCTTCCCG yielded a PBM binding z-score of 3.46.
For AGAATGAGGTTATTATGATCAGGGAATTGCGGTC, the PBM binding z-score was 1.65.
Work on TCTGCTAGGTCAAGGATGGTCAGCTAATCTGCTA yielded a PBM binding z-score of 1.18.
In the case of CTACCAAGCTGAACAAGGTCGTTGATTACTATTC, the PBM binding z-score is reported as 1.51.
Sequence AGTCAAAGTTCATCCAGGTAACGTAAGATATGCT has a PBM binding z-score of 5.39.
Sequence CCGACTGGGGCATAAGCTTACCATAAGCCAGCCC has a PBM binding z-score of -0.79.
TAGCCTAGGTCTTTCAGGGGCCAGTATAGAAAGC gave a PBM binding z-score of -0.481.
With CCTTACGGGTCACTGACAGGTTAGAGCATTTGGA the PBM binding z-score was 3.33.
In the case of CTTCGGAGGACAGAAGGTCAGAGCTGTCCGCTTT, the PBM binding z-score is reported as 0.953.
For ATCGAAAGGTCGACGAGATGAGTATACACCGTTT, the PBM binding z-score was 2.46.
With TCGAGTAGGTTAGTGGCATTCAGAATGGCGTCGA the PBM binding z-score was -0.261.
Sequence ATATGTAGGTTACATCCGGGTCATTCATGCTATG has a PBM binding z-score of 4.1.
In the case of AGTCAAAGTTCAGGACGAGGTAACTTAAAGCACG, the PBM binding z-score is reported as 3.1.
TCTAGCAGGGCAGAGGGTCACTCAAGAGGTACGG showed a PBM binding z-score of 1.63.
TCGTATAGGTAAATGCTAGGTGAAAGTCCGATCT showed a PBM binding z-score of 0.443.
Work on CGTCCATGGTCAAGGTCAGTGAAAGAGACTCGAA yielded a PBM binding z-score of 1.51.
GCTGCTAGGTCAACGGATGGTCAGCTAAAGCTCG gave a PBM binding z-score of 0.92.
GCTAGTTGGTCAGTAAAAGGTCACACATCGGTCG showed a PBM binding z-score of 3.96.
GTACCAGGGTGAATAGGTCGTTGATGAGTAGGCG showed a PBM binding z-score of 1.
With GATACAGGGTCAAGGCCAGAGTTCGCGTATTGAT the PBM binding z-score was 5.31.
Work on CCTATTAGTTGACCATAAGGGCACCCGAAGCTCG yielded a PBM binding z-score of 1.09.
TCTCGGAGGACACTAAGGTCAGAGCTTTCCAGAG gave a PBM binding z-score of 3.31.
For TCGAGTAGGTTACCAATGGGGGATTCAGCTTTCT, the PBM binding z-score was 0.83.
Sequence CCTTACGGGTCACTGACAGGTTATAGGATTTGGA has a PBM binding z-score of 3.77.
ATCTCTAGGAAAAGATAGTTCAGTGAATGCAAAT showed a PBM binding z-score of 0.581.
ATCTCTAGGTAAAGACAGTTCAGTGAATGCAAAT was tested, and the PBM binding z-score was 1.53.
GCTGCTAGGTCAACTGATCGTCAGCTAAAGCTCG was tested, and the PBM binding z-score was 1.13.
TCTGCTAGGTAAGTTGGTCAGCTAACGAGCTGCC showed a PBM binding z-score of -0.464.
In the case of GATACAGGGTCAAGGCCAGAGTCCGCGTATTGAT, the PBM binding z-score is reported as 4.32.
GATAAAGGGTCAAGGCCAGAGTACGCGTATTGAT gave a PBM binding z-score of 4.56.
GCAGACAGGTGAAACGCAGGTAACTCATGGTGGC gave a PBM binding z-score of -0.567.

Reference: the supplement of paper PMC6555819
